# From PubChem BioAssay (Tox21)
# Where “and” joins values, the source holds several entries; their conditions need not be identical. Identical values can stand only once. Records with an inconclusive call do not appear. Entries that show only a call come without a potency. Calls of active or inactive are those of the source. Unless noted, calls follow the shape of the dose curve; as a rule, active = well fitted curve in the direction sought with a large enough effect in the repeat runs; inconclusive = weak or mixed curves; inactive = no such curve, though single readings can be large; an effect the other way counts as inactive or inconclusive.
# Columns and labels:
# [1] = biological target: Aryl hydrocarbon receptor (Homo sapiens) (UniProt P35869); experiment: qHTS assay to identify small molecule that activate the aryl hydrocarbon receptor (AhR) signaling pathway (AID 743085); also: nearly all actives have a fitted effect of over 15% in size; also: potency is read from the fitted curve at half-maximal effect;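 as to activation: HG2L7.5c1 human HepG2 liver cells with stably integrated DRE-driven firefly reporter; series mostly up to about 70 µM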
# Method in brief: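 Luminescence (ONE-Glo) from a dioxin-responsive-element luciferase reporter in HG2L7.5c1 HepG2 cells after 24 hr compound exposure at 37C; viability measured by CellTiter-Fluor fluorescence beforehand.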
# [2] = qHTS assay to identify small molecule that activate the aryl hydrocarbon receptor (AhR) signaling pathway - cell viability counter screen (AID 743086); also: nearly all actives have a fitted effect of over 45% in size; also: potency is read from the fitted curve at half-maximal effect
# Method in brief: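 HepG2-AhR-luc (HG2L7.5c1) cells, 4000/well, treated 24 h at 37 C with compound; viability measured as CellTiter-Fluor fluorescence after 30 min in the same wells as the luciferase read.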
# [3] = qHTS assay to identify small molecule antagonists of the peroxisome proliferator-activated receptor gamma (PPARg) signaling pathway - cell viability counter screen (AID 743194); also: nearly all actives have a fitted effect of over 55% in size; also: potency is read from the fitted curve at half-maximal effect
# Method in brief: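 Cytotoxicity counter screen in PPARg-bla HEK293H cells, same wells as reporter assay. Compounds plus 50 nM rosiglitazone (final) for 17 h at 37 C, then viability read by CellTiter-Glo luminescence.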
# [4] = qHTS assay for small molecule agonists of the antioxidant response element (ARE) signaling pathway - cell viability counter screen (AID 743203; calls by dose curve; also: nearly all actives have a fitted effect of over 55% in size; also: potency is read from the fitted curve at half-maximal effect)
# Method in brief: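 ARE-bla HepG2 cells were plated, rested 5 h at 37C/5% CO2, then exposed to compounds in DMSO for 16 h. Viability was read as CellTiter-Glo luminescence after 30 min at room temperature, in the same wells as the ARE screen.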
# [5] = biological target: Peroxisome proliferator-activated receptor delta (Homo sapiens) (UniProt Q03181); experiment: qHTS assay to identify small molecule agonists of the peroxisome proliferator-activated receptor delta (PPARd) signaling pathway (AID 743212; calls by dose curve)
# Method in brief: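 Quantitative high-throughput agonist screen in a HEK293H beta-lactamase reporter line under UAS control. Compounds in DMSO, at 37 C. Fluorescence read after 2 h with FRET substrate at room temperature.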
# [6] = biological target: Bile acid receptor (Homo sapiens) (UniProt Q96RI1); experiment: qHTS assay to identify small molecule antagonists of the farnesoid-X-receptor (FXR) signaling pathway (AID 743217; active = well fitted inhibition curve with a large enough effect in the signal ratio in the repeat runs, not every such curve was filed as active; the % refers to the signal ratio; also: potency is read from the fitted curve at half-maximal effect)
# Method in brief: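 FXR-UAS-bla HEK 293T cells (beta-lactamase reporter) given compound plus chenodeoxycholic acid (50 uM final), 16 h at 37C. LiveBLAzer B/G FRET substrate added for 2 h at room temperature; fluorescence read.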
# [7] = qHTS assay to identify small molecule agonists of the farnesoid-X-receptor (FXR) signaling pathway - cell viability counter screen (AID 743218); also: nearly all actives have a fitted effect of over 45% in size; also: potency is read from the fitted curve at half-maximal effect
# Method in brief: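 FXR-UAS-bla HEK 293T cells exposed to compounds for 16 h at 37C. Cytotoxicity read in the same wells by CellTiter-Glo luminescence after 30 min at room temperature, following the beta-lactamase FRET read.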
# [8] = biological target: Bile acid receptor (Homo sapiens) (UniProt Q96RI1); experiment: qHTS assay to identify small molecule agonists of the farnesoid-X-receptor (FXR) signaling pathway (AID 743220; active = well fitted activation curve with a large enough effect in the signal ratio in the repeat runs, not every such curve was filed as active; the % refers to the signal ratio)
# Method in brief: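 Beta-lactamase reporter under UAS control in GeneBLAzer FXR HEK 293T cells (5000/well) measured with LiveBLAzer FRET substrate after 2 h at room temperature. Compound exposure lasted 16 h at 37C.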
# [9] = qHTS assay to identify small molecule antagonists of the farnesoid-X-receptor (FXR) signaling pathway - cell viability counter screen (AID 743221; active = well fitted cell-killing curve with a large enough effect in the repeat runs, not every such curve was filed as active; also: nearly all actives have a fitted effect of over 50% in size; also: potency is read from the fitted curve at half-maximal effect)
# Method in brief: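 Cytotoxicity counter screen run in the FXR-bla reporter wells: HEK 293T cells exposed to compound with 50 uM (final) chenodeoxycholic acid for 16 h, 37 C, then viability measured by CellTiter-Glo luminescence after 30 min, room temperature.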
# [10] = qHTS assay to identify small molecule agonists of the vitamin D receptor (VDR) signaling pathway - cell viability counter screen (AID 743224); also: nearly all actives have a fitted effect of over 50% in size; also: potency is read from the fitted curve at half-maximal effect
# Method in brief: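 VDR-bla cells, 4 h after plating, exposed to compounds for 16 h at 37C; viability then read in the same wells as CellTiter-Glo luminescence after 30 min at room temperature, following the bla FRET read.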
# [11] = qHTS assay to identify small molecule agonists of the peroxisome proliferator-activated receptor delta (PPARd) signaling pathway - cell viability counter screen (AID 743211); also: nearly all actives have a fitted effect of over 55% in size; also: potency is read from the fitted curve at half-maximal effect
# Method in brief: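 Viability was measured as CellTiter-Glo luminescence (30 min, room temperature) in the same wells as the beta-lactamase readout. GeneBLAzer PPARd UAS-bla HEK293H cells received compound after 5 h plating and were incubated 17 h at 37 C.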
# [12] = qHTS assay to identify small molecule antagonists of the peroxisome proliferator-activated receptor delta (PPARd) signaling pathway - cell viability counter screen (AID 743213); also: nearly all actives have a fitted effect of over 50% in size; also: potency is read from the fitted curve at half-maximal effect
# Method in brief: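 Luminescence from CellTiter-Glo, added after the bla read and incubated 30 min at room temperature, gives viability of HEK293H PPARd-bla cells exposed to compounds for 17 h at 37 C with 300 nM L165041.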
# [13] = biological target: Peroxisome proliferator-activated receptor gamma (Homo sapiens) (UniProt P37231); experiment: qHTS assay to identify small molecule agonists of the peroxisome proliferator-activated receptor gamma (PPARg) signaling pathway (AID 743094; active = well fitted activation curve with a large enough effect in the signal ratio in the repeat runs, not every such curve was filed as active; the % refers to the signal ratio)
# Method in brief: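 GeneBLAzer PPARg UAS-bla HEK293H cells were plated, rested 5 h, then exposed to compounds for 17 h at 37C. Beta-lactamase activity was read by LiveBLAzer B/G FRET substrate fluorescence after 1 h at room temperature.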
# [14] = qHTS assay for small molecule activators of the heat shock response signaling pathway - cell viability counter screen (AID 743209); also: nearly all actives have a fitted effect of over 50% in size; also: potency is read from the fitted curve at half-maximal effect
# Method in brief: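 HSE-bla HeLa cells plated overnight, then exposed to Tox21 compounds (23 nL in DMSO) for 5 h at 37 C. After the bla reporter read, CellTiter-Glo was added in the same wells and luminescence read after 30 min at room temperature.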
# [15] = biological target: Vitamin D3 receptor (Homo sapiens) (UniProt P11473); experiment: qHTS assay to identify small molecule agonists of the vitamin D receptor (VDR) signaling pathway (AID 743222; calls by dose curve; also: potency is read from the fitted curve at half-maximal effect)
# Method in brief: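 VDR-bla cells plated 4 h at 37 C, then exposed to compounds for 16 h at 37 C. Beta-lactamase reporter activity measured by fluorescence after 2 h room-temperature loading with LiveBLAzer B/G FRET substrate.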
# [16] = qHTS assay for small molecule activators of the heat shock response signaling pathway (AID 743210; active = well fitted activation curve with a large enough effect in the signal ratio in the repeat runs, with a control signal flat, not every such curve was filed as active; the % refers to the signal ratio;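 also: HeLa cells with beta-lactamase reporter driven by heat shock elements; series mostly up to about 63 µM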)
# Method in brief: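 Quantitative high-throughput format using an engineered HeLa line in which heat shock response elements drive beta-lactamase; after 5 h with compound, cells received a B/G FRET substrate and fluorescence was read.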
# [17] = biological target: Peroxisome proliferator-activated receptor delta (Homo sapiens) (UniProt Q03181); experiment: qHTS assay to identify small molecule antagonists of the peroxisome proliferator-activated receptor delta (PPARd) signaling pathway (AID 743215; active = well fitted inhibition curve with a large enough effect in the signal ratio in the repeat runs, not every such curve was filed as active; the % refers to the signal ratio;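 also: cells stimulated with agonist L165041 at 300 nM final during compound exposure; series mostly up to about 62 µM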)
# Method in brief: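 PPARd-bla HEK293H cells (UAS-bla reporter) preincubated 5 h, then given compound plus 300 nM final L165041 agonist for 17 h at 37 C. Beta-lactamase activity read by LiveBLAzer B/G FRET substrate fluorescence after 2 h at room temperature.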
# [18] = biological target: Peroxisome proliferator-activated receptor gamma (Homo sapiens) (UniProt P37231); experiment: qHTS assay to identify small molecule antagonists of the peroxisome proliferator-activated receptor gamma (PPARg) signaling pathway (AID 743191; calls by dose curve; also: potency is read from the fitted curve at half-maximal effect; nearly all actives have a fitted effect of over 30% in size)
# Method in brief: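 GeneBLAzer PPARg UAS-bla HEK293H cells, 5 h post-plating, exposed to compounds 17 h at 37C. LiveBLAzer B/G FRET substrate added for 1 h at room temperature; beta-lactamase reporter read by fluorescence intensity.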
# [19] = biological target: Vitamin D3 receptor (Homo sapiens) (UniProt P11473); experiment: qHTS assay to identify small molecule antagonists of the vitamin D receptor (VDR) signaling pathway (AID 743223; active = well fitted inhibition curve with a large enough effect in the signal ratio in the repeat runs, not every such curve was filed as active; the % refers to the signal ratio; also: potency is read from the fitted curve at half-maximal effect)
# Method in brief: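 Antagonist mode: compound added to VDR-bla cells alongside agonist 1alpha,25-dihydroxyvitamin D3 (3 nM final), incubation 16 h at 37C. Read-out is LiveBLAzer FRET fluorescence, 2 h at room temperature.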
# Chain of Vitamin D3 receptor (Homo sapiens) (P11473 whole entry, looked up): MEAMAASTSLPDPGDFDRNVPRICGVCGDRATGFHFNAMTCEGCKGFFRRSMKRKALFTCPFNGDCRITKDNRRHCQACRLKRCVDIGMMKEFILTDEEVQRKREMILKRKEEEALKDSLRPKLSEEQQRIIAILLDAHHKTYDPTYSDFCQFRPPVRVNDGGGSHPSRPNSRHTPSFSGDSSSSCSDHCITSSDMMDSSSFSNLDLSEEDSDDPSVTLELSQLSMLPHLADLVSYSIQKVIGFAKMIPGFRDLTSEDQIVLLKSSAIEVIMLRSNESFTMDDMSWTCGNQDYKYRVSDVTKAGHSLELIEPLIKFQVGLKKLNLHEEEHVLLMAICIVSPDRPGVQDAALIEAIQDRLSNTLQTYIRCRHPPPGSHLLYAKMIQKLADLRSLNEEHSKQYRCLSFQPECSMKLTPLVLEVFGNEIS
# Chain of Peroxisome proliferator-activated receptor gamma (Homo sapiens) (P37231 whole entry, looked up): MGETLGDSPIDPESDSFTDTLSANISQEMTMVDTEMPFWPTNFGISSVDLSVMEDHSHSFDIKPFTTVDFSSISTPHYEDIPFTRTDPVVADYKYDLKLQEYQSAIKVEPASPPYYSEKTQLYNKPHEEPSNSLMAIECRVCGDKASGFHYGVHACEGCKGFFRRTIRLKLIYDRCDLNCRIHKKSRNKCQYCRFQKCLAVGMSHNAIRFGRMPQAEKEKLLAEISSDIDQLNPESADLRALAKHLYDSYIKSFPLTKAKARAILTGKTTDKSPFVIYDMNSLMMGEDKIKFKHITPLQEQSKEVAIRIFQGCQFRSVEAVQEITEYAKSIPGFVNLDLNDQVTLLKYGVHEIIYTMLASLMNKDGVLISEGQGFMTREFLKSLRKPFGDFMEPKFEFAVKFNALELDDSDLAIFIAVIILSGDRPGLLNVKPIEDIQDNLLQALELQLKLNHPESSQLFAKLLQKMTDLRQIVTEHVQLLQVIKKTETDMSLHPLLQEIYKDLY
# Chain of Peroxisome proliferator-activated receptor delta (Homo sapiens) (Q03181 whole entry, looked up): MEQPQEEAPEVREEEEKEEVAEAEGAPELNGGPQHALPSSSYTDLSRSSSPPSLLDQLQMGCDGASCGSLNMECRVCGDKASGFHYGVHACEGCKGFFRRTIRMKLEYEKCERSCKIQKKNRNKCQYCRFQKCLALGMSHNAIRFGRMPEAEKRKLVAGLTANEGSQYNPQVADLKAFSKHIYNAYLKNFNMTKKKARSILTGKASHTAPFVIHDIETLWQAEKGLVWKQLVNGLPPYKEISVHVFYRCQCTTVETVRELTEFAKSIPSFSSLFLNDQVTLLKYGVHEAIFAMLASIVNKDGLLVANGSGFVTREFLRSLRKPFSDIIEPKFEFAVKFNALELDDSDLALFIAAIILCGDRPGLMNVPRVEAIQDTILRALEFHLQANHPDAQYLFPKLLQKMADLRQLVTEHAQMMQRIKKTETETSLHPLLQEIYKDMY
# Chain of Aryl hydrocarbon receptor (Homo sapiens) (P35869 whole entry, looked up): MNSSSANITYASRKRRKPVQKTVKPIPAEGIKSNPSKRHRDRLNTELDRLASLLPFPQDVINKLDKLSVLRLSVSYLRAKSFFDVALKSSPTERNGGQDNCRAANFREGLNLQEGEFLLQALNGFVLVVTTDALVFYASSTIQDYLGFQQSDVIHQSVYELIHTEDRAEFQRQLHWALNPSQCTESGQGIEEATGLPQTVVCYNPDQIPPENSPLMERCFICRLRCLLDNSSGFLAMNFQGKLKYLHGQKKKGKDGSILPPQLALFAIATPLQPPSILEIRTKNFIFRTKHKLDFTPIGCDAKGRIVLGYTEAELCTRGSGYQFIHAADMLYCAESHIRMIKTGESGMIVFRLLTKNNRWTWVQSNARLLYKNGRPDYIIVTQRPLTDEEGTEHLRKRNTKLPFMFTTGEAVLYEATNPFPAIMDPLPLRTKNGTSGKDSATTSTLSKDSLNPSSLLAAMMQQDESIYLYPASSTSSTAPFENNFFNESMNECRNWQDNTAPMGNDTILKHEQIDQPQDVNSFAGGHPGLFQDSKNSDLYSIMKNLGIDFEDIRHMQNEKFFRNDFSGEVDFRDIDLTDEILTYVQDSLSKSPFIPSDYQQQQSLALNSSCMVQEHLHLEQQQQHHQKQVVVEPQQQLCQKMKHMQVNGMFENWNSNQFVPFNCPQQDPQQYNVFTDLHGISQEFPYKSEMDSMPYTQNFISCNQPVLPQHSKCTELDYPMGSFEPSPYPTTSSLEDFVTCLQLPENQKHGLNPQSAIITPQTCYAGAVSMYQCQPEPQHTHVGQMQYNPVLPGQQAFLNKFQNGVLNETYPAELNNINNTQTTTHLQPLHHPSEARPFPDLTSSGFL
# Chain of Bile acid receptor (Homo sapiens) (Q96RI1 whole entry, looked up): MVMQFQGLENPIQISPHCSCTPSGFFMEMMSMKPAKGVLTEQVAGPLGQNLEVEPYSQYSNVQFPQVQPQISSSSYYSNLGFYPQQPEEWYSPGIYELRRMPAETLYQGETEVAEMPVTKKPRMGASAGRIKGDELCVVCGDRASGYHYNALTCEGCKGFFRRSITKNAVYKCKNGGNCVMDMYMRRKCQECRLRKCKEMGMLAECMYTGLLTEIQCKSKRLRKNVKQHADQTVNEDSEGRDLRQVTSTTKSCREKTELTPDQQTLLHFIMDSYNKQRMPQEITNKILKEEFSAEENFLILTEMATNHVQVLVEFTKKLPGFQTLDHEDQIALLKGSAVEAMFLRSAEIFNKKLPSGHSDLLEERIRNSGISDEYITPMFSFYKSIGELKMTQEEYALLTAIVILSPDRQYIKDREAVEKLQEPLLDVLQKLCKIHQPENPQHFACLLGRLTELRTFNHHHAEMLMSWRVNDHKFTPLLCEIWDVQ
smiles,measurement,setting,value
O=c1cccccc1O,Potency,[1],inactive
same,Potency,[2],inactive
same,Potency,[3],inactive
same,Potency,[4],inactive
same,Potency,[5],inactive
same,Potency,[6],inactive
same,Potency,[7],inactive
same,Potency,[8],inactive
same,Potency,[9],inactive
COc1ccc(-c2ccc3cc(C(=O)O)ccc3c2)cc1C12CC3CC(CC(C3)C1)C2,Potency,[1],inactive
same,Potency,[2],inactive
same,Potency,[3],23.7 µM (active)
same,Potency,[4],23.7 µM (active)
same,Potency,[7],7.5 µM (active)
same,Potency,[10],23.7 µM (active)
CC(C)(C)NC(=O)[C@@H]1C[C@@H]2CCCC[C@@H]2CN1C[C@@H](O)[C@H](Cc1ccccc1)NC(=O)[C@H](CC(N)=O)NC(=O)c1ccc2ccccc2n1,Potency,[1],inactive
same,Potency,[2],26.6 µM (active) and 22 µM (active)
same,Potency,[3],49.6 µM (active)
same,Potency,[11],35.1 µM (active)
same,Potency,[5],inactive
same,Potency,[12],44.2 µM (active)
same,Potency,[7],55.7 µM (active)
same,Potency,[8],inactive
same,Potency,[10],44.2 µM (active)
Cc1cc(O)c(Cl)c(C)c1Cl,Potency,[1],inactive
same,Potency,[13],inactive
same,Potency,[4],30.6 µM (active)
same,Potency,[14],38.9 µM (active)
same,Potency,[11],43.6 µM (active)
same,Potency,[6],49 µM (active)
same,Potency,[7],49 µM (active)
same,Potency,[9],49 µM (active)
same,Potency,[15],inactive
same,Potency,[10],43.6 µM (active)
CC(=O)S[C@@H]1CC2=CC(=O)CC[C@]2(C)[C@H]2CC[C@@]3(C)[C@@H](CC[C@@]34CCC(=O)O4)[C@H]12,Potency,[1],inactive
same,Potency,[2],inactive
same,Potency,[16],inactive
same,Potency,[11],inactive
same,Potency,[7],inactive
same,Potency,[10],inactive
O=Cc1cc(O)ccc1Br,Potency,[1],inactive
same,Potency,[2],inactive
same,Potency,[4],inactive
same,Potency,[5],inactive
same,Potency,[12],inactive
same,Potency,[17],inactive
same,Potency,[6],inactive
same,Potency,[7],inactive
same,Potency,[8],inactive
same,Potency,[9],inactive
same,Potency,[15],inactive
same,Potency,[10],inactive
O=c1[nH]sc2ccccc12,Potency,[1],inactive
same,Potency,[2],68.6 µM (active)
same,Potency,[4],30.6 µM (active)
same,Potency,[14],54.9 µM (active)
same,Potency,[7],49 µM (active)
same,Potency,[9],49 µM (active)
same,Potency,[15],inactive
same,Potency,[10],12.3 µM (active)
COc1ccc(C(=O)/C(Br)=C\C(=O)O)cc1,Potency,[1],inactive
same,Potency,[2],inactive
same,Potency,[14],inactive
same,Potency,[11],inactive
same,Potency,[7],inactive
same,Potency,[9],inactive
same,Potency,[10],inactive
CCN(CC)CCCC(C)Nc1c2ccc(Cl)cc2nc2ccc(OC)cc12 (configuration not stated),Potency,[1],9.44 µM (active)
same,Potency,[2],inactive
same,Potency,[4],7.5 µM (active)
same,Potency,[11],11.9 µM (active)
same,Potency,[12],29.8 µM (active)
same,Potency,[7],13.3 µM (active)
same,Potency,[9],26.6 µM (active)
CCCCCCCCn1sc(Cl)c(Cl)c1=O,Potency,[1],inactive
same,Potency,[13],inactive
same,Potency,[18],49 µM (active)
same,Potency,[3],21.9 µM (active)
same,Potency,[4],4.33 µM (active)
same,Potency,[11],3.09 µM (active)
same,Potency,[12],3.89 µM (active)
same,Potency,[6],43.6 µM (active)
same,Potency,[7],4.36 µM (active)
same,Potency,[9],9.77 µM (active)
same,Potency,[10],2.75 µM (active)
CCCC(=O)OC[C@@H](OC(=O)CCC)[C@@H](OC(=O)CCC)[C@H](Cn1c2nc(=O)[nH]c(=O)c-2nc2cc(C)c(C)cc21)OC(=O)CCC,Potency,[1],inactive
same,Potency,[13],inactive
same,Potency,[3],inactive
same,Potency,[4],26.6 µM (active)
same,Potency,[11],inactive
same,Potency,[7],inactive
same,Potency,[9],inactive
same,Potency,[10],inactive
Cc1cc(C2CCCCC2)n(O)c(=O)c1,Potency,[1],inactive
same,Potency,[2],inactive
same,Potency,[14],inactive
same,Potency,[12],9.44 µM (active)
same,Potency,[10],18.8 µM (active)
Cc1cc(O)c(C(C)(C)C)cc1C(C)(C)C,Potency,[1],inactive
same,Potency,[3],49 µM (active)
same,Potency,[4],54.5 µM (active)
same,Potency,[14],43.6 µM (active)
same,Potency,[11],43.6 µM (active)
same,Potency,[12],34.7 µM (active)
same,Potency,[6],49 µM (active)
same,Potency,[7],54.9 µM (active)
same,Potency,[9],49 µM (active)
same,Potency,[19],19.5 µM (active)
same,Potency,[10],19.5 µM (active)
Cc1cccc2c1cc1ccc3cccc4ccc2c1c34,Potency,[1],0.558 µM (active)
same,Potency,[3],inactive
same,Potency,[4],inactive
same,Potency,[14],inactive
same,Potency,[12],inactive
same,Potency,[7],inactive
same,Potency,[15],3.16 µM (active)
same,Potency,[10],inactive
OCc1c[nH]c2ccccc12,Potency,[1],5.14 µM (active)
same,Potency,[18],12.3 µM (active)
same,Potency,[4],inactive
same,Potency,[14],inactive
same,Potency,[9],inactive
